{"source": "PubChem BioAssay (EPA / NIEHS)", "note": "Activity calls are given as the source filed them. How the source made its calls: active means hit-call score of the fitted dose curve at least 0.9, where 1 is the maximum; inactive means score below 0.9.", "data": [{"experiment": "ATG_Oct_MLP_CIS: Attagene CIS-FACTORIAL HepG2 Assay for human Octamer-Binding Transcription Factor (Oct) (AID 2282993)", "conditions": "HepG2 Attagene cis-factorial Oct reporter, mRNA; actives raise or lower the signal", "procedure,_shortened": "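Transfected HepG2 cells, 24 h treatment. Reporter mRNA quantified by RT-PCR–capillary electrophoresis; bidirectional fitting against DMSO.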", "values": [{"molecule": "O=[N+]([O-])c1cc(Cl)ccc1Cl", "outcome": "inactive"}, {"molecule": "FC(F)(F)c1ccc(Cl)cc1", "outcome": "inactive"}, {"molecule": "CC(O)C(F)(F)C(F)(F)F", "note": "(stereo not drawn)", "outcome": "inactive"}, {"molecule": "Clc1ccc(Oc2ccccc2)cc1", "outcome": "inactive"}, {"molecule": "O=C(O)C(F)(F)C(F)(F)C(=O)O", "outcome": "inactive"}, {"molecule": "O=S1(=O)OCC2C(CO1)C1(Cl)C(Cl)=C(Cl)C2(Cl)C1(Cl)Cl", "note": "(stereo not drawn)", "AC50": "170 µM (active)"}, {"molecule": "CNC(=O)Oc1ccc(N(C)C)c(C)c1", "outcome": "inactive"}, {"molecule": "O=c1[nH]c2ccccc2c(=O)o1", "outcome": "inactive"}, {"molecule": "O=NN1CCCC1", "outcome": "inactive"}, {"molecule": "COC(N)=O", "outcome": "inactive"}, {"molecule": "c1ccc(OP(Oc2ccccc2)Oc2ccccc2)cc1", "outcome": "inactive"}, {"molecule": "CC(C)CBr", "outcome": "inactive"}, {"molecule": "CCCCc1ccc(O)cc1", "outcome": "inactive"}, {"molecule": "OCC(F)(F)OC(F)(F)C(F)(F)OC(F)(F)C(F)(F)OC(F)(F)F", "outcome": "inactive"}, {"molecule": "NNC(N)=S", "outcome": "inactive"}, {"molecule": "C/C(=N\\NC(=O)Nc1cc(F)cc(F)c1)c1ncccc1C(=O)O", "outcome": "inactive"}, {"molecule": "CC(O)C#N", "note": "(stereo not drawn)", "outcome": "inactive"}, {"molecule": "N#C/C=C/c1ccccc1", "outcome": "inactive"}, {"molecule": "CC(=O)CCc1ccc2c(c1)OCO2", "outcome": "inactive"}, {"molecule": "C=CC(=O)OCC(F)(F)C(F)F", "outcome": "inactive"}, {"molecule": "O=S(=O)(F)C(F)(F)C(F)(F)C(F)(F)C(F)(F)C(F)(F)C(F)(F)C(F)(F)C(F)(F)F", "outcome": "inactive"}, {"molecule": "Oc1ccccc1Br", "outcome": "inactive"}, {"molecule": "CC1=C(C(=O)Nc2ccccc2)S(=O)(=O)CCO1", "outcome": "inactive"}, {"molecule": "O=S(=O)(c1ccc(O)cc1)c1ccc(O)cc1", "outcome": "inactive"}, {"molecule": "Cc1ccc(C(=O)Cl)cc1", "outcome": "inactive"}, {"molecule": "CCN(CC)C1CCCCC1", "outcome": "inactive"}, {"molecule": "Cc1cc(C)c(C(=O)P(=O)(c2ccccc2)c2ccccc2)c(C)c1", "outcome": "inactive"}, {"molecule": "CC1(C)CN=C(NN=C(/C=C/c2ccc(C(F)(F)F)cc2)/C=C/c2ccc(C(F)(F)F)cc2)NC1", "AC50": "20.8 µM (active)"}]}]}
